Test results from PubChem BioAssay AID1852 (Sanford-Burnham Center for Chemical Genomics, 2009).
Screen size: about 2,500 compounds; about 1,100 (44%) were called active.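 The calls were made as follows: active = inhibition above 50% at 4 µM in the single-point screen; inactive = inhibition of 50% or less.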 The set was probably picked from earlier hits. This is one part of the list.

Assay: blockers of TNF-a NF-kB luciferase induction – cell-based, HEK293T NF-kB-Luc, luminescence, selectivity assay for NOD1/NOD2 signaling inhibitor project, primary screen (AID 1852)
Settings: TNF-a induced, 14 h, at 4 µM, stronger effect = higher value
For N#Cc1c(-c2cccs2)nc(SCc2ccc(Cl)cc2)[nH]c1=O, the inhibition was 31.4% (inactive). For Cc1ccc(S(=O)(=O)N2CCN(c3ncnc4sccc34)CC2)cc1, the inhibition was 52.6% (active). With C=CCN(C(=O)CCc1ccccc1OC)c1nc(-c2ccc(S(C)(=O)=O)cc2)cs1 the inhibition was -10.1% (inactive). In the case of Cc1ccc(/C=C2\SC(=S)N(C(Cc3ccccc3)C(=O)O)C2=O)cc1 (stereo not drawn), the inhibition is reported as 25.1% (inactive). In the case of CSc1ncc(C(=O)Nc2cccc(S(N)(=O)=O)c2)n1-c1ccccc1, the inhibition is reported as 8.6% (inactive). In the case of CCc1nc(N2CCN(C(=O)CCl)CC2)c2c3c(sc2n1)CC(C)CC3 (stereo not drawn), the inhibition is reported as 35.2% (inactive). In the case of Clc1ccc(CSc2nnc(-c3ccncc3)o2)cc1, the inhibition is reported as 60.2% (active). With Cc1ccc(C)c(N=Nc2ccc(O)c3ncccc23)c1 the inhibition was 42.5% (inactive). In the case of CC1CCc2nc(N)c(C#N)c(-c3cccnc3)c2C1 (stereo not drawn), the inhibition is reported as 85.3% (active). In the case of CCN1/C(=C/c2ccc3cc(C)ccc3[n+]2CC)Sc2cc(C)c(C)cc21, the inhibition is reported as 54.5% (active). With CC1CN(CCCCOc2ccc(Cl)c3ccccc23)CC(C)O1 (stereo not drawn) the inhibition was 8.2% (inactive). For COc1ccc(-c2nnc(NC(=O)c3ccc(F)cc3)o2)cc1, the inhibition was 102% (active). In the case of CCC(=O)Nc1cccc(C(=O)/C=C/c2cc(Br)ccc2OC)c1, the inhibition is reported as 77.3% (active). In the case of COc1ccc(C(C(=O)NC2CCCCC2)N(C(=O)CCl)c2ccc(C)cc2)cc1 (stereo not drawn), the inhibition is reported as 37% (inactive). In the case of Cc1ccccc1NC1=C/C(=N\S(=O)(=O)c2ccc(C(=O)O)cc2)c2ccccc2C1=O, the inhibition is reported as 104% (active). For CCc1nc(SCC(=O)N2c3ccccc3CC2C)c2c(C)c(C)sc2n1 (stereo not drawn), the inhibition was -10% (inactive). In the case of CCN(Cc1ccncc1)C(=O)CC1C(=O)NCCN1Cc1ccc(F)c(F)c1 (stereo not drawn), the inhibition is reported as 1.3% (inactive). For O=[N+]([O-])c1cc(Cl)c(O)c2ncccc12, the inhibition was 102% (active). For Cc1ccc(CS(=O)(=O)c2ncc(Cl)c(C(=O)Nc3nnc(C(C)C)s3)n2)cc1, the inhibition was 85.6% (active). In the case of O=C1/C(=C/c2ccc(O)c([N+](=O)[O-])c2)SC(=S)N1Cc1ccccc1, the inhibition is reported as 88.5% (active). For COc1c(C)cc(C(=O)C2CCCN(C(=O)CCc3scnc3C)C2)cc1C (stereo not drawn), the inhibition was 27.3% (inactive). In the case of COc1cccc2cc(C(=O)C3=C(O)C(=O)N(c4cc(C)on4)C3c3cccs3)oc12 (stereo not drawn), the inhibition is reported as -0.9% (inactive). For O=C(Nc1nnc(SCc2c(Cl)cccc2Cl)s1)c1cccc([N+](=O)[O-])c1, the inhibition was 83.1% (active). With Cc1c(O)ccc(/C=N/Nc2nc(-c3cccnc3)nc3ccccc23)c1O the inhibition was -60% (inactive). With O=C(NCc1cc(Br)cc(Br)c1OC(=O)c1ccccc1[N+](=O)[O-])c1ccccc1 the inhibition was -35.5% (inactive). With C=CCN1C(=O)/C(=C/c2ccc(OC(C)=O)c(OCC)c2[N+](=O)[O-])SC1=S the inhibition was 56.7% (active). With O=C(CSc1cccc2cccnc12)Nc1ccc(S(=O)(=O)N2CCOCC2)cc1 the inhibition was 104% (active). In the case of COc1ccccc1NC(=O)CSc1nc2sc(C)c(C)c2c(=O)n1C, the inhibition is reported as 26.3% (inactive). In the case of N#CC(C#N)=C(Nc1ccc(F)cc1)SCc1cccc(Br)c1, the inhibition is reported as 54.7% (active). In the case of CCOc1ccc(/C=C2\C(=O)c3ccccc3OC2c2ccccc2)cc1 (stereo not drawn), the inhibition is reported as -5.4% (inactive). In the case of Cc1cc(SCC(=O)OC/C(O)=C(\C#N)c2nc3ccccc3[nH]2)c(C)cc1Br, the inhibition is reported as 59.5% (active). With CC1(c2ccccc2)CC(C)(C)N2C(=O)/C(=C3\SC(=S)NC3=O)c3cccc1c32 (stereo not drawn) the inhibition was 84.3% (active). With CCOC(=O)C1CCN(C(=O)Cn2cnc3sc(C)c(S(=O)(=O)N4CCC(C)CC4)c3c2=O)CC1 the inhibition was 55.3% (active). In the case of CC1CCCCN1S(=O)(=O)c1ccc(C(=O)Nc2nnc(-c3ccccc3Cl)o2)cc1 (stereo not drawn), the inhibition is reported as 97.2% (active). For Cc1scc(C(=O)N/N=C/c2ccc([N+](=O)[O-])o2)c1C, the inhibition was 72% (active). In the case of CCOC(=O)C1=C(Cc2ccc(Cl)cc2)C(=O)c2ccccc2C1=O, the inhibition is reported as 7.7% (inactive). For O=S1(=O)Nc2c(ccc3cccnc23)-c2ccccc21, the inhibition was 104% (active). For COC(=O)c1ccc(NC(=O)c2nc(S(=O)(=O)Cc3cccc(C)c3)ncc2Cl)cc1, the inhibition was 47.3% (inactive). In the case of O=C(Nc1nc(-c2ccccn2)cs1)c1ccc(Cl)s1, the inhibition is reported as 19.4% (inactive). In the case of O=c1cc(-c2ccccc2Cl)oc2c([N+](=O)[O-])c(O)cc(O)c12, the inhibition is reported as 105% (active). For Cc1ccc(S(=O)(=O)N2CCN(CCC#N)CC2)cc1, the inhibition was 44.4% (inactive). In the case of COc1ccc(/C=N/NS(=O)(=O)c2ccc(F)cc2)cc1COc1cc(F)ccc1[N+](=O)[O-], the inhibition is reported as 12.7% (inactive). For CCCOc1ccc(/C=N/NC(=S)Nc2ccccc2[N+](=O)[O-])c(O)c1, the inhibition was 15.1% (inactive). For N=c1c2c(n(Cc3ccc(Cl)cc3)c3c1CCC3)CCC2, the inhibition was 12.4% (inactive). In the case of O=C(CSc1nc2scc(-c3ccccc3)c2c(=O)[nH]1)Nc1ccccc1, the inhibition is reported as 32.9% (inactive). In the case of Cc1nn(C(C)(C)C)c(C)c1/C=N/OC(=O)Nc1ccc(Cl)c(Cl)c1, the inhibition is reported as 94% (active). With Oc1c(N=NC(=S)Nc2ccccc2F)c2ccccc2n1Cc1ccccc1F the inhibition was 7.6% (inactive). For CCCCCOc1ccc(/C=C/c2c([N+](=O)[O-])c(=O)n(C)c(=O)n2C)cc1, the inhibition was 21.4% (inactive). In the case of COCCN1CCN(C(=O)c2ccc3nc(Cc4ccc(OC)c(OC)c4)oc3c2)CC1, the inhibition is reported as 8.5% (inactive). With COc1cccc(Nc2nc(NCCO)c3ccccc3n2)c1 the inhibition was 69.6% (active). With O=C(O)C(Cc1ccccc1)N1C(=O)/C(=C/c2cccc3ccccc23)SC1=S (stereo not drawn) the inhibition was 31.7% (inactive). In the case of CCOC(=O)c1cnn(Cc2cccc(Cl)c2)c1C, the inhibition is reported as -4.9% (inactive). For COc1cccc(/C=N/NC(=O)CNC(=O)/C=C\c2ccccc2)c1O, the inhibition was 82.6% (active). For COc1cccc(/C=C/C(=C2/C(=O)N(c3ccccc3)N=C2C)c2ccccc2)c1OC, the inhibition was 7.3% (inactive). With COc1cccc(NC(=O)CCC2CCN(C(=O)c3cncs3)CC2)c1 the inhibition was 4.6% (inactive). In the case of O=C(NC1CCCCC1)C(c1cccnc1)N(C(=O)CCl)c1cccc(Cl)c1 (stereo not drawn), the inhibition is reported as 75.7% (active). With O=C(NC1CCCCC1)C(c1cccnc1)N(C(=O)CCl)c1ccccc1Cl (stereo not drawn) the inhibition was 58.7% (active). In the case of COc1ccc(Cc2nc(-c3ccc(-n4cccc4)cc3)no2)cc1OC, the inhibition is reported as 48.8% (inactive). With CN(C)S(=O)(=O)N1CCC(Oc2cccc(C(=O)NC3CCCCC3)c2)CC1 the inhibition was 20.4% (inactive). In the case of Cc1c(N=C2C=CC(=O)c3ccccc32)c(=O)n(-c2ccccc2)n1C, the inhibition is reported as 76.4% (active). For Cc1ccc(-n2nc3c(=O)n(C(C)C(=O)NCCC4=CCCCC4)nc(C)c3c2C)cc1 (stereo not drawn), the inhibition was 54.3% (active). For Cc1[nH]n(-c2ncc(-c3ccccc3)s2)c(=O)c1C(c1ccc(Cl)cc1)C(C#N)C#N (stereo not drawn), the inhibition was 28.2% (inactive). For Cc1ccc(N=Cc2cc(Cc3ccccc3Cl)cc([N+](=O)[O-])c2O)c(O)c1, the inhibition was 70.8% (active). In the case of N#CC(c1cccc(Cl)c1)c1ccc2c(C(F)(F)F)cc(C(F)(F)F)nc2n1 (stereo not drawn), the inhibition is reported as 55.7% (active). In the case of Oc1c(Cl)cc(Cl)c2cccnc12, the inhibition is reported as 102% (active). In the case of CCCN(CCC)c1ncnc2nc[nH]c12, the inhibition is reported as 83.4% (active). For COc1ccc2cc3c(N)nn(C(=O)Cc4c[nH]c5ccccc45)c3nc2c1, the inhibition was 91.9% (active). For O=C1c2ccccc2S(=O)(=O)N1Cc1nc2ccccc2s1, the inhibition was 53.2% (active). With Cc1cc(C(=O)N/N=C/c2cc(Br)cc(Br)c2OC(=O)c2cccc(F)c2)n[nH]1 the inhibition was 75.2% (active). For COc1ccc(-c2cn[nH]c2-c2ccc(OC)cc2O)cc1, the inhibition was 69.2% (active). In the case of CCOc1ccc(-c2csc3ncn(-c4ccc(OC)cc4)c(=O)c23)cc1, the inhibition is reported as 44% (inactive). With CCOC(=O)c1ccc(NC(=O)C2CCCN(S(=O)(=O)c3ccc(F)cc3)C2)cc1 (stereo not drawn) the inhibition was -6.1% (inactive). With CC(=O)N(Cc1ccc(F)cc1)C1=C(NCCc2ccccc2)C(=O)c2ccccc2C1=O the inhibition was 102% (active). With CCOC(=O)C(=Cc1ccc(-n2cncn2)cc1)C(=O)OCC the inhibition was 27% (inactive). For O=C(CCC(=O)N1CCOc2ccccc21)NCc1ccccn1, the inhibition was 18.7% (inactive). In the case of COc1ccc(-c2csc3nc(-c4ccccc4)oc(=O)c23)cc1OC, the inhibition is reported as -3.3% (inactive). In the case of Cc1nc([N+](=O)[O-])c(Sc2nc3ccc([N+](=O)[O-])cc3[nH]2)n1Cc1ccccc1, the inhibition is reported as 38% (inactive). With O=C1/C(=C/c2cccc([N+](=O)[O-])c2)CCc2ccccc21 the inhibition was -28.5% (inactive). In the case of COc1cc(/C=C2\SC(=N)N(c3ccc(F)cc3)C2=O)ccc1O, the inhibition is reported as 51.1% (active). In the case of Cc1ccc(-c2nn(-c3ccccc3)cc2NC(=O)CCl)cc1, the inhibition is reported as -28.6% (inactive). With COC(=O)c1scc(C#N)c1N/N=C(\C#N)S(=O)(=O)c1ccc(Cl)cc1 the inhibition was -8.6% (inactive). For Cc1ccc(Cn2ccsc2=NC(=O)CCl)cc1, the inhibition was 46.5% (inactive). For COc1cc([N+](=O)[O-])cc2sc(NC(=O)c3c(F)cccc3F)nc12, the inhibition was 16.4% (inactive). With COc1ccc(C(=O)c2c(C(F)(F)F)oc3c2C(=O)c2ccccc2C3=O)cc1 the inhibition was 100% (active). In the case of Cc1cccc(CS(=O)(=O)c2ncc(Cl)c(C(=O)Nc3c(C)cccc3C)n2)c1, the inhibition is reported as 46.2% (inactive). In the case of COc1ccc(C(=O)Nc2nc3ccccc3s2)c(OC)c1, the inhibition is reported as 88% (active). For Cc1ccc(C(=O)NC2CCCc3c2cnn3-c2ccc(F)cc2F)cn1 (stereo not drawn), the inhibition was 71.6% (active). With O=C(CCCN1C(=O)/C(=C/c2ccccc2Cl)SC1=S)NNC(=O)c1ccc(Cl)cc1 the inhibition was 76.9% (active). With O=C(Nc1ccc2nn(-c3ccccc3)nc2c1)c1ccc2c(c1)OCCO2 the inhibition was 31.9% (inactive). In the case of COc1ccc(OC)c(-c2csc(NC(=O)C3=NNC(=O)CC3)n2)c1, the inhibition is reported as 37.1% (inactive). In the case of Cc1ccc(C(=O)O/N=C(\N)c2ccccn2)c(Cl)c1, the inhibition is reported as -56.4% (inactive). For COc1ccc(Nc2ncnc3ccc(Br)cc23)cc1OC, the inhibition was 64.4% (active). In the case of COc1ccc(C(=O)NC2CCCc3c2cnn3-c2ccccc2F)o1 (stereo not drawn), the inhibition is reported as -21.5% (inactive).
